This is an account of results in PubChem BioAssay (NCI).

Assay [1] can be described thus: NCI Yeast Anticancer Drug Screen. Data for the rad50 strain (AID 155).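 Further: 0% = growth of vehicle-only cultures of the same strain.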 Particulars: S. cerevisiae rad50 strain growth inhibition, active compounds read high. A digest of the protocol: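 Growth of the mutant yeast was measured after compound exposure and referenced to vehicle-treated cultures.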
Assay [2] in a line: NCI Yeast Anticancer Drug Screen. Data for the mec2-1 strain (AID 157). Particulars: S. cerevisiae mec2-1 strain, active compounds read high. A digest of the protocol: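 Using mec2-1 yeast: add compound, measure growth, express inhibition versus vehicle-treated cultures.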
The nature of assay [3]: NCI Yeast Anticancer Drug Screen. Data for the sgs1 mgt1 strain (AID 161).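 Further: 0% = growth of cultures given vehicle only.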 Particulars: S. cerevisiae sgs1 mgt1 strain, active compounds read high. A digest of the protocol: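 This yeast growth screen uses a strain with defined DNA-repair lesions; compound-treated growth is compared with vehicle-treated growth.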
Assay [4] can be described thus: NCI Yeast Anticancer Drug Screen. Data for the cln2 rad14 strain (AID 165).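 Further: 0% = growth equal to vehicle treated cultures.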 Particulars: S. cerevisiae cln2 rad14 strain, active compounds read high. A digest of the protocol: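 Yeast strain cln2 rad14, bearing defects in cell cycle control and DNA repair, serves as the test system; values reflect growth inhibition compared with vehicle.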
Assay [5] is described as follows: NCI Yeast Anticancer Drug Screen. Data for the bub3 strain (AID 167). Particulars: S. cerevisiae bub3 mutant strain, active compounds read high. A digest of the protocol:
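Whole-cell yeast assay. The mutant strain was incubated with compounds, and growth inhibition was determined by comparison with vehicle-treated cells.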

Assay [6] in a line: NCI Yeast Anticancer Drug Screen. Data for the mlh1 rad18 strain (AID 175). Particulars: S. cerevisiae mlh1 rad18 strain growth inhibition, active compounds read high. A digest of the protocol: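 Steps: expose repair-defective yeast to compound; measure growth; express inhibition against vehicle-treated controls.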
Setting [7] is: at 5.0 µM (retest, dose inferred, filed as 0.5).
[8] abbreviates: at 50.0 µM (retest, dose inferred, filed as 5.0).

Structures are written as SMILES. The panel holds about 79,000 compounds, 15% with a hit somewhere; the sample as a whole holds those more often. Unmarked numbers belong to inactive results. Activity calls are given as the source filed them. No stated cut-off is given here; in the data, active means growth inhibition above about 70%; inactive means the rest.

On to `CN(C)Cc1ccc2c(c1)c1c(n2Cc2ccccc2)CCCC1`, for which the growth inhibition in assay [1] (setting [7]) is -2%; in assay [1] (setting [8]) it was 94% (active); in assay [1] (at 50.0 µM) it was 84.3% (active); in assay [2] (setting [7]) it was -7%; in assay [2] (setting [8]), 84% (active); in assay [2] (at 50.0 µM) it was 70.2% (active). Also, the growth inhibition in assay [3] (setting [7]) was -4%; in assay [3] (setting [8]), 20%; in assay [3] (at 50.0 µM) it was 90.4% (active); in assay [4] (setting [7]) it was -5%; in assay [4] (setting [8]), 96% (active); in assay [4] (at 50.0 µM) it was 86.7% (active). For the same compound, the growth inhibition was -8% in assay [5] (setting [7]); 96% (active) in assay [5] (setting [8]); 97.9% (active) in assay [5] (at 50.0 µM); 3% in assay [6] (setting [7]); 97% (active) in assay [6] (setting [8]); 97.7% (active) in assay [6] (at 50.0 µM).
Turning to `COC(=O)[C@@]12OC[C@]34[C@H]([C@@H](O)[C@@H]1O)[C@@]1(C)CC(=O)C(O)=C(C)[C@@H]1C[C@H]3OC(=O)[C@H](OC(=O)C(Cc1ccccc1)NC(=O)OC(C)(C)C)[C@@H]24` (stereo not given in full), the growth inhibition in assay [1] (setting [7]) is 24%; in assay [1] (setting [8]), 73% (active); in assay [1] (at 50.0 µM), 85.8% (active); in assay [2] (setting [7]), 26%; in assay [2] (setting [8]), 68%; in assay [2] (at 50.0 µM), 79.2% (active). For the same compound, the growth inhibition was 27% in assay [3] (setting [7]); 82% (active) in assay [3] (setting [8]); 86.8% (active) in assay [3] (at 50.0 µM); 33% in assay [4] (setting [7]); 78% (active) in assay [4] (setting [8]); 85.9% (active) in assay [4] (at 50.0 µM). Moreover, the growth inhibition in assay [5] (setting [7]) is 31%; in assay [5] (setting [8]), 80% (active); in assay [5] (at 50.0 µM), 83.3% (active); in assay [6] (setting [7]), 3%; in assay [6] (setting [8]) it was 58%; in assay [6] (at 50.0 µM), -65.6%.
For `COc1ccc(/C=C2\C(=O)N(C)C(=O)c3cc(OC)c(OC)cc32)cc1OC`, the growth inhibition in assay [1] (setting [7]) is 1%; in assay [1] (setting [8]), 12%; in assay [1] (at 50.0 µM), 61.4%; in assay [2] (setting [7]), 0%; in assay [2] (setting [8]), 16%; in assay [2] (at 50.0 µM) it was 47.5%. In addition, the growth inhibition was -3% in assay [3] (setting [7]); -4% in assay [3] (setting [8]); 62.9% in assay [3] (at 50.0 µM); 0% in assay [4] (setting [7]); 19% in assay [4] (setting [8]); 46.6% in assay [4] (at 50.0 µM). The growth inhibition was 5% in assay [5] (setting [7]); 32% in assay [5] (setting [8]); 39.5% in assay [5] (at 50.0 µM); 2% in assay [6] (setting [7]); 19% in assay [6] (setting [8]); 65% in assay [6] (at 50.0 µM).
As for `COc1cc(C(c2cc3c(cc2O)OCO3)N2CCN(C(c3ccc(O)c(OC)c3)c3cc4c(cc3O)OCO4)CC2)ccc1O` (stereo not given), the growth inhibition in assay [1] (setting [7]) was -1%; in assay [1] (setting [8]) it was 98% (active); in assay [1] (at 50.0 µM), 99.2% (active); in assay [2] (setting [7]), 3%; in assay [2] (setting [8]), 99% (active); in assay [2] (at 50.0 µM), 99.3% (active). Besides, the growth inhibition in assay [3] (setting [7]) was -3%; in assay [3] (setting [8]), 97% (active); in assay [3] (at 50.0 µM) it was 99.5% (active); in assay [4] (setting [7]) it was 2%; in assay [4] (setting [8]), 82% (active); in assay [4] (at 50.0 µM), 96.7% (active). The growth inhibition in assay [5] (setting [7]) is -1%; in assay [5] (setting [8]), 99% (active); in assay [5] (at 50.0 µM), 99% (active); in assay [6] (setting [7]), 2%; in assay [6] (setting [8]), 98% (active); in assay [6] (at 50.0 µM), 98.5% (active).
As for `COc1ccc2c(c1)C=C([N+](=O)[O-])C(C1OC(C)(C)OC1C1COC(C)(C)O1)O2` (stereo not given), the growth inhibition in assay [1] (setting [7]) is 17%; in assay [1] (setting [8]) it was 12%; in assay [1] (at 50.0 µM), 7.3%; in assay [2] (setting [7]), 22%; in assay [2] (setting [8]), 24%; in assay [2] (at 50.0 µM) it was 65.2%. Further, the growth inhibition is 24% in assay [3] (setting [7]); 14% in assay [3] (setting [8]); 16.5% in assay [3] (at 50.0 µM); 19% in assay [4] (setting [7]); 11% in assay [4] (setting [8]); 45.1% in assay [4] (at 50.0 µM). Besides, the growth inhibition was 48% in assay [5] (setting [7]); 43% in assay [5] (setting [8]); 0.6% in assay [5] (at 50.0 µM); 24% in assay [6] (setting [7]); 21% in assay [6] (setting [8]); 19.8% in assay [6] (at 50.0 µM).
As to `CCCCC/C(=C/C=C/c1ccc(Cl)cc1)CN(C)C`, the growth inhibition in assay [1] (setting [7]) is 11%; in assay [1] (setting [8]), 97% (active); in assay [1] (at 50.0 µM), 99.5% (active); in assay [2] (setting [7]), 8%; in assay [2] (setting [8]) it was 98% (active); in assay [2] (at 50.0 µM), 99.8% (active). Further, the growth inhibition is 49% in assay [3] (setting [7]); 98% (active) in assay [3] (setting [8]); 99.7% (active) in assay [3] (at 50.0 µM); 13% in assay [4] (setting [7]); 97% (active) in assay [4] (setting [8]); 99.5% (active) in assay [4] (at 50.0 µM). In addition, the growth inhibition in assay [5] (setting [7]) is 6%; in assay [5] (setting [8]), 98% (active); in assay [5] (at 50.0 µM), 99.8% (active); in assay [6] (setting [7]) it was 7%; in assay [6] (setting [8]), 97% (active); in assay [6] (at 50.0 µM), 99.7% (active).
Turning to `C=C1C(O)C2(O)OCC34C(CC5C(C)=CC(=O)C(O)C5(C)C23)OC(=O)C(OC(=O)C/C=C/CCCCCCCC)C14` (stereo not given), the growth inhibition was 85% (active) in assay [1] (setting [7]); 98% (active) in assay [1] (setting [8]); 92.2% (active) in assay [1] (at 50.0 µM); 87% (active) in assay [2] (setting [7]); 99% (active) in assay [2] (setting [8]); 93% (active) in assay [2] (at 50.0 µM). Besides, the growth inhibition in assay [3] (setting [7]) was 75% (active); in assay [3] (setting [8]) it was 99% (active); in assay [3] (at 50.0 µM), 92.8% (active); in assay [4] (setting [7]) it was 87% (active); in assay [4] (setting [8]), 99% (active); in assay [4] (at 50.0 µM), 92% (active). In addition, the growth inhibition in assay [5] (setting [7]) was 84% (active); in assay [5] (setting [8]) it was 99% (active); in assay [5] (at 50.0 µM), 91.5% (active); in assay [6] (setting [7]) it was 93% (active); in assay [6] (setting [8]), 99% (active); in assay [6] (at 50.0 µM), 90.7% (active).
Take `COc1ccc(CSC(=S)Nc2cc(C)c(C)cc2[N+](=O)[O-])cc1`: the growth inhibition in assay [1] (setting [7]) was 9%; in assay [1] (setting [8]) it was 93% (active); in assay [1] (at 50.0 µM), 95.8% (active); in assay [2] (setting [7]), 6%; in assay [2] (setting [8]), 95% (active); in assay [2] (at 50.0 µM), 97.8% (active). Besides, the growth inhibition is 46% in assay [3] (setting [7]); 96% (active) in assay [3] (setting [8]); 97.5% (active) in assay [3] (at 50.0 µM); -11% in assay [4] (setting [7]); 90% (active) in assay [4] (setting [8]); 93% (active) in assay [4] (at 50.0 µM). Besides, the growth inhibition in assay [5] (setting [7]) is 4%; in assay [5] (setting [8]), 96% (active); in assay [5] (at 50.0 µM), 97% (active); in assay [6] (setting [7]), 60%; in assay [6] (setting [8]), 95% (active); in assay [6] (at 50.0 µM), 98% (active).
As for `Oc1ccc2cc(Br)ccc2c1`, the growth inhibition is 8% in assay [1] (setting [7]); 98% (active) in assay [1] (setting [8]); 54.1% in assay [1] (at 50.0 µM); 0% in assay [2] (setting [7]); 99% (active) in assay [2] (setting [8]); 99% (active) in assay [2] (at 50.0 µM). For the same compound, the growth inhibition in assay [3] (setting [7]) was 2%; in assay [3] (setting [8]), 97% (active); in assay [3] (at 50.0 µM), 45.1%; in assay [4] (setting [7]) it was -2%; in assay [4] (setting [8]), 98% (active); in assay [4] (at 50.0 µM), 56.4%. For the same compound, the growth inhibition is 4% in assay [5] (setting [7]); 99% (active) in assay [5] (setting [8]); 99% (active) in assay [5] (at 50.0 µM); 3% in assay [6] (setting [7]); 99% (active) in assay [6] (setting [8]); 98.8% (active) in assay [6] (at 50.0 µM).
In the case of `O=C1NC(=S)S/C1=C\c1ccc(F)cc1`, the growth inhibition in assay [1] (setting [7]) was -4%; in assay [1] (setting [8]), 6%; in assay [1] (at 50.0 µM), 76% (active); in assay [2] (setting [7]), 7%; in assay [2] (setting [8]) it was 15%; in assay [2] (at 50.0 µM), 85.7% (active). Also, the growth inhibition is 2% in assay [3] (setting [7]); 22% in assay [3] (setting [8]); 74.1% (active) in assay [3] (at 50.0 µM); -9% in assay [4] (setting [7]); 1% in assay [4] (setting [8]); 64.8% in assay [4] (at 50.0 µM). Further, the growth inhibition in assay [5] (setting [7]) was -2%; in assay [5] (setting [8]), 0%; in assay [5] (at 50.0 µM) it was 57%; in assay [6] (setting [7]) it was -4%; in assay [6] (setting [8]), 4%; in assay [6] (at 50.0 µM), 80.3% (active).
